According to PubChem BioAssay (Tox21):
Several values for one entry are separate records, joined by “and”; a condition that tells them apart may be missing. Identical values can stand only once. Records with an inconclusive call do not appear. A call without a number means that no potency is given here. Some compounds were tested as several samples or in several runs, with calls that do not always agree. Activity calls are given as the source filed them. The call rests on the fitted dose curve.

assay: p53 small molecule agonists, cell-based qHTS assay with rat liver microsomes (AID 1963578); conditions: HCT-116 p53RE-bla, beta-lactamase ratio, 16 h; series mostly up to 66 µM
In short: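 p53RE-bla cells, 4,000/well, pre-incubated 5 h, then given compounds plus rat liver microsomes (0.5 mg/mL final) and NADPH (0.5 mg/mL final). Incubation 16 h at 37 C; beta-lactamase reporter read by LiveBLAzer fluorescence after 2 h at room temperature.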

| Structure (SMILES) | Potency | activation |
| --- | --- | --- |
| O=C(O)CCCCCCCCCCCC(=O)O | inactive |  |
| CC[C@H](c1ccc(O)cc1)[C@@H](CC)c1ccc(O)cc1 | inactive |  |
| CC(C)(c1cc(Br)c(O)c(Br)c1)c1cc(Br)c(O)c(Br)c1 | inactive |  |
| BrC1CCC(Br)C(Br)CCC(Br)C(Br)CCC1Br (centres undefined) | inactive |  |
| COC(=O)Nc1nc2ccc(Sc3ccccc3)cc2[nH]1 | inactive |  |
| CCCc1ccc(O)cc1 | inactive |  |
| NS(=O)(=O)c1ccc(N2CCCCS2(=O)=O)cc1 | inactive |  |
| CO[C@H]1C=CO[C@@]2(C)Oc3c(C)c(O)c4c(O)c(c(/C=N/N5CCN(C)CC5)c(O)c4c3C2=O)NC(=O)/C(C)=C\C=C[C@H](C)[C@H](O)[C@@H](C)[C@@H](O)[C@@H](C)[C@H](OC(C)=O)[C@@H]1C | inactive |  |
| Nc1ccc(S(=O)(=O)Nc2ccc(Cl)nn2)cc1 | inactive |  |
| O=C(O)Cc1cccc(-c2cc(CCCCCCc3ccc(O[C@H]4O[C@H](CO)[C@@H](O)[C@H](O)[C@@H]4O)c(-c4cccc(CC(=O)O)c4)c3)ccc2O[C@H]2O[C@H](CO)[C@@H](O)[C@H](O)[C@@H]2O)c1 |  | 1.81% [at 0.249 µM] (inactive) |

assay: p53 small molecule agonists, cell-based qHTS assay with human liver microsomes: qHTS cell viability counter screen (AID 1963579); conditions: p53RE-bla HCT-116 viability, ATP luminescence, 16 h, HLM; series mostly up to 66 µM; further: nearly all actives have a fitted effect of over 45% in size; further: potency means the concentration at half of the fitted maximal effect
In short: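 p53RE-bla cells, 4,000/well, dosed 5 hours after plating, with human liver microsomes (0.5 mg/mL final) plus NADPH (0.5 mg/mL final), 16 hours at 37 C. Viability read as CellTiter-Glo luminescence after 30 min at room temperature.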

| Structure (SMILES) | Potency | activity change, negative = cytotoxicity |
| --- | --- | --- |
| O=c1cc(-c2ccccc2)oc2ccccc12 | inactive |  |
| O=C(O)c1cc2ccccc2cc1O | inactive |  |
| CS(=O)(=O)c1ccc(Cl)cc1 | inactive |  |
| S=C(NC1CCCCC1)NC1CCCCC1 | inactive |  |
| O=C(O)CCCCCCCCCCCC(=O)O | inactive |  |
| N[C@H](Cc1c[nH]c2ccccc12)C(=O)O | inactive |  |
| C=CC(C)(O)CCC=C(C)C (centres undefined) | inactive |  |
| O=[N+]([O-])c1ccc2nc[nH]c2c1 | inactive |  |
| CC(C)(c1cc(Br)c(O)c(Br)c1)c1cc(Br)c(O)c(Br)c1 | 16.2 µM (active) and 36.3 µM (active) |  |
| BrC1CCC(Br)C(Br)CCC(Br)C(Br)CCC1Br (centres undefined) | inactive |  |
| COC(=O)Nc1nc2ccc(Sc3ccccc3)cc2[nH]1 | inactive |  |
| CCN(CC)c1ccc2c(C)cc(=O)oc2c1 | inactive |  |
| CC(=O)OCc1ccccc1 | inactive |  |
| c1ccc2c(c1)-c1cccc3c1c-2cc1ccccc13 | inactive |  |
| OCC(CO)(CO)CO | inactive |  |
| CN1Cc2c(N)cccc2C(c2ccccc2)C1 (centres undefined) | inactive |  |
| CCCc1ccc(O)cc1 | inactive |  |
| Cc1cccnc1 | inactive |  |

| Structure (SMILES) | Potency | activity change, negative = cytotoxicity |
| --- | --- | --- |
| CCC(C)c1ccccc1O (centres undefined) | inactive |  |
| CC1=CC[C@@H]2C[C@H]1C2(C)C |  | -2.33% [at 13.5 µM] (inactive) |
| OC1CCCC1 | inactive |  |
| N[C@@H](Cc1c[nH]c2ccccc12)C(=O)O | inactive |  |
| CCCCCCCO | inactive |  |
| N[C@@H](Cc1c[nH]c2ccc(O)cc12)C(=O)O | inactive |  |
| CC(COCC(C)OC(=O)c1ccccc1)OC(=O)c1ccccc1 (centres undefined) | inactive |  |
| O=C(O)/C=C/c1ccccc1 | inactive |  |
| CCCCCOC(C)=O | inactive |  |
| CC(=O)OC1CC(C)OC(C)O1 (centres undefined) | inactive |  |
| COc1ccc(COC(C)=O)cc1 | inactive |  |
| CCCCCCCCCCCCOCCO | 20.4 µM (active) and inactive |  |
| NC[C@H](O)c1ccc(O)c(O)c1 | inactive |  |
| Cc1ccc(C(C)C)cc1O | inactive |  |
| CC(C)(C)c1cc(Cc2cc(C(C)(C)C)c(O)c(C(C)(C)C)c2)cc(C(C)(C)C)c1O | inactive |  |
| CCCCOCCOCCOC(=O)CCCCC(=O)OCCOCCOCCCC | inactive |  |
| O=C(O)Cc1cccc(-c2cc(CCCCCCc3ccc(O[C@H]4O[C@H](CO)[C@@H](O)[C@H](O)[C@@H]4O)c(-c4cccc(CC(=O)O)c4)c3)ccc2O[C@H]2O[C@H](CO)[C@@H](O)[C@H](O)[C@@H]2O)c1 |  | 0.362% [at 0.249 µM] (inactive) |

assay: p53 small molecule agonists, cell-based qHTS assay with rat liver microsomes: qHTS cell viability counter screen (AID 1963580); conditions: p53RE-bla HCT-116 + rat microsomes, ATP viability, 16 h; series mostly up to 66 µM; further: nearly all actives have a fitted effect of over 45% in size
In short: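 Intracellular ATP, by CellTiter-Glo luminescence, defines viability. HCT-116 p53RE-bla cells, 4,000 per well, were compound-treated in the presence of rat liver microsomes and NADPH for 16 h at 37 C.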

| Structure (SMILES) | Potency | activity change, negative = cytotoxicity |
| --- | --- | --- |
| O=c1cc(-c2ccccc2)oc2ccccc12 | inactive |  |
| O=C(O)c1cc2ccccc2cc1O | inactive |  |
| CS(=O)(=O)c1ccc(Cl)cc1 | inactive |  |
| S=C(NC1CCCCC1)NC1CCCCC1 | inactive |  |
| O=C(O)CCCCCCCCCCCC(=O)O | inactive |  |
| N[C@H](Cc1c[nH]c2ccccc12)C(=O)O | inactive |  |
| CC[C@H](c1ccc(O)cc1)[C@@H](CC)c1ccc(O)cc1 | inactive |  |
| C=CC(C)(O)CCC=C(C)C (centres undefined) | inactive |  |
| O=[N+]([O-])c1ccc2nc[nH]c2c1 | inactive |  |
| BrC1CCC(Br)C(Br)CCC(Br)C(Br)CCC1Br (centres undefined) | inactive |  |
| CCN(CC)c1ccc2c(C)cc(=O)oc2c1 | inactive |  |
| CC(=O)OCc1ccccc1 | inactive |  |
| c1ccc2c(c1)-c1cccc3c1c-2cc1ccccc13 | inactive |  |
| OCC(CO)(CO)CO | inactive |  |
| CN1Cc2c(N)cccc2C(c2ccccc2)C1 (centres undefined) | inactive |  |
| Cc1cccnc1 | inactive |  |
| CCC(C)c1ccccc1O (centres undefined) | inactive |  |

| Structure (SMILES) | Potency | activity change, negative = cytotoxicity |
| --- | --- | --- |
| CC1=CC[C@@H]2C[C@H]1C2(C)C |  | 4.85% [at 13.5 µM] (inactive) |
| OC1CCCC1 | inactive |  |
| NS(=O)(=O)c1ccc(N2CCCCS2(=O)=O)cc1 | inactive |  |
| N[C@@H](Cc1c[nH]c2ccccc12)C(=O)O | inactive |  |
| CCCCCCCO | inactive |  |
| N[C@@H](Cc1c[nH]c2ccc(O)cc12)C(=O)O | inactive |  |
| CC(COCC(C)OC(=O)c1ccccc1)OC(=O)c1ccccc1 (centres undefined) | inactive |  |
| O=C(O)/C=C/c1ccccc1 | inactive |  |
| CCCCCOC(C)=O | inactive |  |
| CC(=O)OC1CC(C)OC(C)O1 (centres undefined) | inactive |  |
| COc1ccc(COC(C)=O)cc1 | inactive |  |
| CCCCCCCCCCCCOCCO | inactive |  |
| NC[C@H](O)c1ccc(O)c(O)c1 | inactive |  |
| Cc1ccc(C(C)C)cc1O | inactive |  |
| Nc1ccc(S(=O)(=O)Nc2ccc(Cl)nn2)cc1 | inactive |  |
| CC(C)(C)c1cc(Cc2cc(C(C)(C)C)c(O)c(C(C)(C)C)c2)cc(C(C)(C)C)c1O | inactive |  |
| CCCCOCCOCCOC(=O)CCCCC(=O)OCCOCCOCCCC | inactive |  |
